Source: PubChem BioAssay AID765 (NMMLSC, 2007)
The source made the active and inactive calls. Cut-off read from the data, not from the text of the source: active = inhibition above about 31%; inactive = the rest.

These compounds were tested against N-formyl peptide receptor 2 (Homo sapiens) (UniProt P25090) (assay: human FPR2 ligand displacement single-point screen – cell-based, flow cytometry, single concentration (AID 765)). Conditions: FPRL1-expressing cells, fluorescent ligand binding inhibition, hits give high values; at 5.1 µM unless noted.
Sequence of N-formyl peptide receptor 2 (Homo sapiens) (P25090 whole entry, looked up): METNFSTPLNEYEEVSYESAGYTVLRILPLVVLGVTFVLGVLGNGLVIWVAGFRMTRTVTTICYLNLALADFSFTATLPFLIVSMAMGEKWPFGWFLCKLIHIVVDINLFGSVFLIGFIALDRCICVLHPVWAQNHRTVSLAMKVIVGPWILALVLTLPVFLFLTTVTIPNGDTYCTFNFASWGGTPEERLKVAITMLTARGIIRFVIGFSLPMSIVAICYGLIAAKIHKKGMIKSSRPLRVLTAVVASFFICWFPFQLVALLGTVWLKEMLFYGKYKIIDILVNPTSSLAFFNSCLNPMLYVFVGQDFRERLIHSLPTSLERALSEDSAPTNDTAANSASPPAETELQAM

inhibition, inactive:
COc1ccccc1-c1cc(C(F)(F)F)nc(N2CCN(c3ccccc3OC)CC2)n1 -2.8% [at 5 µM]
COc1ccc(-c2cc(C(F)(F)F)nc(N3CCN(c4ccccc4)CC3)n2)cc1OC -5% [at 5 µM]
COc1ccc(-c2cc(C(F)(F)F)nc(N3CCN(c4ccc(F)cc4)CC3)n2)cc1OC 5.4% [at 4.8 µM]
COc1ccc(-c2cc(C#N)nc(N3CCN(c4ccccc4)CC3)n2)cc1 5.3% [at 6 µM]
FC(F)(F)c1cc(-c2ccco2)nc(N2CCN(C(c3ccccc3)c3ccccc3)CC2)n1 -10.5% [at 4.8 µM]
COc1ccc(-c2cn3cccnc3n2)cc1NC(=O)c1ccccc1Cl 19% [at 5.9 µM]
CC(N)C(=O)N1CCN(c2nc(-c3ccccc3)c3cc([N+](=O)[O-])ccc3n2)CC1 (stereo not drawn) 3.9% [at 5.5 µM]
COc1ccc(-c2cn3cccnc3n2)cc1NC(=O)c1ccc(Br)cc1 -12.5% [at 5.3 µM]
Clc1cccc(-c2nc(N3CCN(Cc4ccccc4)CC3)nc3c2COc2ccccc2-3)c1 0.5% [at 4.7 µM]
Cc1ccc(-c2cc(C(F)F)nc(N3CCN(c4cccc(Cl)c4)CC3)n2)cc1 -3.5% [at 5.4 µM]
Cc1ccccc1N1CCN(c2nc(-c3ccccc3)c3cc(Br)ccc3n2)CC1 0.2% [at 4.8 µM]
O=C(O)C1CC=CCC1C(=O)N1CCN(c2nc(-c3ccccc3Cl)c3cc(Br)ccc3n2)CC1 (stereo not drawn) -6.7% [at 4 µM]
CC(=O)N1CCN(c2nc(-c3ccccc3)c3ccccc3n2)CC1 -11.2% [at 6.7 µM]
COc1ccc(-c2nc(N3CCN(C)CC3)[nH]c(=O)c2C#N)cc1 -9.7% [at 6.8 µM]
Clc1cccc(-c2nc(N3CCN(c4ccccn4)CC3)nc3c2COc2ccccc2-3)c1 -0.8% [at 4.9 µM]
COc1ccc(-c2cn3cccnc3n2)cc1NC(=O)c1ccc(Cl)cc1 3% [at 5.9 µM]
COc1ccc(-c2cc(C(F)(F)F)nc(N3CCN(C(c4ccccc4)c4ccccc4)CC3)n2)cc1OC 25.4% [at 4.2 µM]
COc1ccc(-c2cn3cccnc3n2)cc1NC(=O)c1cccc(Br)c1 0.7% [at 5.3 µM]
Cc1ccc(C(=O)N2CCN(c3nc(-c4ccccc4)c4cc(Br)ccc4n3)CC2)cc1 18% [at 4.6 µM]
COc1cccc(-c2cc(C(F)(F)F)nc(N3CCN(c4ccccc4OC)CC3)n2)c1 -10.4% [at 5 µM]
O=C(c1ccccc1)N1CCN(c2nc(-c3ccccc3)c3cc([N+](=O)[O-])ccc3n2)CC1 18.8%
O=C(O)CC1(CC(=O)N2CCN(c3nc(-c4ccccc4Cl)c4cc(Br)ccc4n3)CC2)CCCC1 -5.2% [at 3.9 µM]
CCOC(=O)N1CCN(c2nc(-c3ccccc3Cl)c3cc(Br)ccc3n2)CC1 -4.5% [at 4.7 µM]
Cc1ccc(-c2cc(C(F)F)nc(N3CCN(c4ccccc4)CC3)n2)cc1 21.3% [at 5.8 µM]
CCCCOc1ccc(C(=O)Nc2cc(-c3cn4cccnc4n3)ccc2OC)cc1 1.7% [at 5.3 µM]
COc1ccc(C2CC(=O)c3cnc(N4CCN(Cc5ccc6c(c5)OCO6)CC4)nc3C2)c(OC)c1 (stereo not drawn) -2.7% [at 4.4 µM]
O=C(c1ccccc1Cl)N1CCN(c2nc(-c3ccccc3)c3cc(Cl)ccc3n2)CC1 4.5% [at 4.8 µM]
FC(F)(F)c1cc(-c2cccs2)nc(N2CCN(Cc3ccccc3)CC2)n1 12.5% [at 5.5 µM]

inhibition, active:
Cc1ccc2nc(N3CCN(c4ccccc4Cl)CC3)nc(-c3ccccc3)c2c1 33.4% [at 5.4 µM]
COc1ccc(-c2cn3cccnc3n2)cc1NC(=O)C1CC1 71.5% [at 7.2 µM]
CCC(=O)Nc1cc(-c2cn3cccnc3n2)ccc1OC 41.3% [at 7.5 µM]
COc1ccc(-c2cn3cccnc3n2)cc1NC(=O)Cc1ccccc1 31.2% [at 6.2 µM]
COc1ccc(-c2cc(C(F)(F)F)nc(N3CCN(Cc4ccccc4)CC3)n2)cc1OC 69.2% [at 4.9 µM]
